Test results published in PubChem BioAssay.
The source made the active and inactive calls. Unless noted, how the calls were made is not given here.

Tests used:
[1] = compound effects on lung adenocarcinoma cell viability – A549, calcein-AM fluorescence, 48 h, basal, profiling panel (AID 1162); details: higher = more signal; further: test concentration not given here
[2] = compound effects on differentiated 3T3-L1 adipocyte viability – cell-based, 3T3-L1 adipocytes, calcein-AM fluorescence, 48 h, basal, profiling panel (AID 1163); details: 3T3-L1 adipocytes viability, higher = more signal; further: test concentration not given here
[3] = compound effects on hepatocellular carcinoma cell viability – HepG2, calcein-AM fluorescence, 48 h, basal, profiling panel (AID 1164); details: higher = more signal; further: test concentration not given here
[4] = compound effects on multiple myeloma cell viability – MM1S, calcein-AM fluorescence, 48 h, basal, profiling panel (AID 1165); details: higher = more signal;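 further: viability of MM1S multiple myeloma cells under basal unstimulated conditions; test concentration not given here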
[5] = calcein-AM signal in unstimulated myeloma cells – cell-based, calcein-AM fluorescence, 48 h, PK04 Diversity Set, profiling panel (AID 1166); details: RPMI8226 myeloma viability, higher = more signal;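 further: cells grown under basal conditions without added stimulus; test concentration not given here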
[6] = JC-1 mitochondrial signal, unstimulated HepG2 cells – cell-based, JC-1 fluorescence, 24 h, 100 nL compound, profiling panel (AID 1167); details: HepG2 mitochondrial potential, higher = more signal; further: test concentration not given here
[7] = JC-1 mitochondrial signal, unstimulated adipocytes – cell-based, JC-1 fluorescence, 3T3-L1 adipocytes, 24 h, 100 nL compound, profiling panel (AID 1168); details: JC-1 mitochondrial fluorescence, higher = more signal, called active from +8 up or from −8 down; further: test concentration not given here
[8] = JC-1 mitochondrial signal, unstimulated myeloma cells – cell-based, JC-1 fluorescence, RPMI8226, 24 h, 100 nL compound, profiling panel (AID 1169); details: JC-1 mitochondrial potential fluorescence, higher = more signal; further: test concentration not given here
[9] = JC-1 mitochondrial signal, unstimulated MM1S myeloma – cell-based, JC-1 fluorescence, 24 h, 100 nL compound, profiling panel (AID 1170); details: MM1S mitochondrial potential, higher = more signal; further: test concentration not given here
[10] = resazurin metabolic signal in A549 cells – cell-based, resazurin fluorescence, 24 h, PK04 Diversity Set, profiling panel (AID 1171); details: A549 viability, higher = more signal, called active from +8 up or from −8 down; further: test concentration not given here
[11] = resazurin metabolic signal in HepG2 cells – cell-based, resazurin fluorescence, 24 h, PK04 Diversity Set, profiling panel (AID 1172); details: HepG2 viability, higher = more signal; further: test concentration not given here
[12] = budding yeast growth changes without added modifier – OD600, strain BY4716, 24 h, basal condition, primary screen (AID 1173); details: S. cerevisiae BY4716 growth, OD600, 24 h; higher = more signal, called active from +8 up or from −8 down
[13] = viability profiling in MM1S myeloma cells – cell-based, resazurin fluorescence, basal, 24 h, PK04 Diversity Set, profiling panel (AID 1174); details: higher = more signal, called active from +8 up or from −8 down; further: test concentration not given here
[14] = molecular target: Dihydroorotate dehydrogenase (quinone), mitochondrial (Plasmodium falciparum (isolate 3D7)) (UniProt Q08210); assay: inhibition of P. falciparum DHODH – biochemical, C-terminal His tag, absorbance 600 nm, primary screen (AID 1175); details: PfDHODH enzyme, DCIP absorbance 600 nm; higher = more signal, called active from +8 up or from −8 down;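 further: recombinant parasite enzyme with a five histidine tag at its C terminus; test concentration not given here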
Chain of Dihydroorotate dehydrogenase (quinone), mitochondrial (Plasmodium falciparum (isolate 3D7)) (Q08210 whole entry, looked up): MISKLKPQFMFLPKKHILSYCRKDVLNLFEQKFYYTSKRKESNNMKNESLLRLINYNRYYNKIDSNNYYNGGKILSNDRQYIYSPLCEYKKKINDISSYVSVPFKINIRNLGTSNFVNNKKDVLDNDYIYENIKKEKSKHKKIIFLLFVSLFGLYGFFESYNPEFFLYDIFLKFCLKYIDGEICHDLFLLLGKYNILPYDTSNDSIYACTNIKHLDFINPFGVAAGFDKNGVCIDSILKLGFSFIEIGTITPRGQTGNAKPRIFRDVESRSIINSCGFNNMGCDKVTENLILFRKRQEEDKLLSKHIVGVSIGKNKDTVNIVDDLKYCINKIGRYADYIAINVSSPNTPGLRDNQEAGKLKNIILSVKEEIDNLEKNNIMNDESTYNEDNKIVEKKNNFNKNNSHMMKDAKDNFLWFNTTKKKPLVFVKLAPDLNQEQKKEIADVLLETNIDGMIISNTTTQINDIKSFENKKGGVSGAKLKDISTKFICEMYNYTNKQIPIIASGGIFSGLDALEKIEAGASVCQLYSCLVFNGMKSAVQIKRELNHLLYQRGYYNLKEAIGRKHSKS

[15] = inhibition of PAO1 biofilm formation – strain PAO1, LB-PBS medium, absorbance 600 nm, primary screen (AID 1176); further: test concentration not given here; details: P. aeruginosa PAO1 growth/biofilm, A600, 12 h; higher = more signal
[16] = growth modulation of vineyard yeast isolate – strain RM11-1a, OD600, basal, 24 h, primary screen (AID 1177);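 further: cultures grown under basal conditions with no added stressor; test concentration not given here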; details: S. cerevisiae RM11-1a growth, OD600, 24 h; higher = more signal, called active from +8 up or from −8 down
[17] = growth of efflux-deficient E. coli DRC39 – strain DRC39, OD650, 24 h, E. coli filamentation inducers, primary screen (AID 1178);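 further: growth measured as culture turbidity by optical density at 650 nm; test concentration not given here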; details: E. coli DRC39 acrAB, higher = more signal, called active from +8 up or from −8 down
[18] = growth of efflux-deficient E. coli DRC39 – strain DRC39, OD650, 48 h, E. coli filamentation inducers, primary screen (AID 1179);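 further: screen aims at cell division blockers that make cells filament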; details: E. coli DRC39 delta-acrAB growth, higher = more signal, called active from +8 up or from −8 down
[19] = viability profiling in RPMI8226 myeloma cells – cell-based, resazurin fluorescence, basal, 24 h, PK04 Diversity Set, profiling panel (AID 1180); details: higher = more signal;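 further: RPMI8826 multiple myeloma cell line at 5000 cells per well; test concentration not given here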
[20] = molecular target: E3 ubiquitin-protein ligase XIAP (Homo sapiens) (UniProt P98170); assay: small molecules binding XIAP protein – biophysical, small-molecule microarray, fluorescence 635 nm, primary screen (AID 1181); details: higher = more signal;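 further: score merges 667 nm emission and signal to noise over triplicate slides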
Chain of E3 ubiquitin-protein ligase XIAP (Homo sapiens) (P98170 whole entry, looked up): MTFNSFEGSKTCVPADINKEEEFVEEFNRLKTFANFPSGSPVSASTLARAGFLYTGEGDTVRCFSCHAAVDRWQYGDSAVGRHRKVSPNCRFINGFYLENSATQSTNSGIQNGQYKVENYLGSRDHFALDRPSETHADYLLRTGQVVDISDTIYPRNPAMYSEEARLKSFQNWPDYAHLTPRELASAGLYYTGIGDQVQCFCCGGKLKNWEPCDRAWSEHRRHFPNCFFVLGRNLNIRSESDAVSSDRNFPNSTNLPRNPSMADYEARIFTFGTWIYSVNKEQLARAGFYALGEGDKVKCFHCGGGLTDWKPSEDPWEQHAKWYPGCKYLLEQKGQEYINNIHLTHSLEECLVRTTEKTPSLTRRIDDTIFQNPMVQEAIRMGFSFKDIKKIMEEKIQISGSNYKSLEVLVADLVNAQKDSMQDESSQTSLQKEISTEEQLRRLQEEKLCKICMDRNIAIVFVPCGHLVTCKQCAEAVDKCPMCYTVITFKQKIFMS

Row | SMILES | z-score [1] | z-score [2] | z-score [3] | z-score [4] | z-score [5] | z-score [6] | z-score [7] | z-score [8] | z-score [9] | z-score [10] | z-score [11] | z-score [12] | z-score [13] | composite z-score [14] | z-score [15] | z-score [16] | z-score [17] | z-score [18] | z-score [19] | composite z-score [20]
1 | Cc1ccc(S[C@]2(C(=O)NC(C)C)CC(=O)N(C3CCCCC3)[C@@H]2c2ccc(CO)cc2I)cc1 | -0.0909 | 0.0617 | -0.938 | -2.07 | -2.68 | 1.06 | -0.0605 (inactive) | -0.351 | -1.12 | 0.81 (inactive) | 0.748 | 0.27 (inactive) | -0.611 (inactive) | 0.62 (inactive) | 0.462 (inactive) | 1.16 (inactive) | 0.384 (inactive) | -0.138 (inactive) | -2.01 | -0.0559
2 | O=C(NCC(O)CO)[C@@]1(CCS(=O)(=O)c2ccccc2)N=C(c2ccc(OCCCO)cc2)O[C@H]1c1ccccc1 (stereo not given in full) | 0.433 | 0.719 | -0.4 | -1 | -2.47 | 0.956 | -0.874 (inactive) | -0.694 | -0.745 | -0.0521 (inactive) | -0.748 | -0.386 (inactive) | -0.133 (inactive) | -0.637 (inactive) | 0.618 (inactive) | -0.707 (inactive) | 0.107 (inactive) | -0.618 (inactive) | -0.195 | 0.0341
3 | COC(=O)[C@@]1(Cc2ccccc2)[C@H]2c3cc(C(=O)N(C)C)n(CCO)c3C[C@H]2CN1C(=O)c1ccccc1 | -1.33 | 0.18 | -0.28 | -0.0531 | -1.99 | -0.92 | -2.92 (inactive) | 0.127 | -0.787 | -0.723 (inactive) | -0.546 | 1.24 (inactive) | -1.28 (inactive) | 0.0058 (inactive) | 0.274 (inactive) | 0.329 (inactive) | -0.751 (inactive) | -0.217 (inactive) | -1.11 | -0.0152
4 | CN(C)CCCCNC(=O)[C@H]1C[C@H]2C(=O)N3CCC[C@H]3C(=O)N2[C@H]1c1cccc(OCCO)c1 | -0.893 | -0.0471 | -0.458 | 0.123 | 0.291 | -1.05 | 0.119 (inactive) | 0.712 | 0.0655 | 0.677 (inactive) | -0.0329 | 0.949 (inactive) | 0.299 (inactive) | 0.483 (inactive) | 0.202 (inactive) | 1.76 (inactive) | -0.0332 (inactive) | -0.536 (inactive) | -0.116 | 0.906
5 | O=C(NCCN1CCOCC1)[C@@H]1c2ccccc2C(=O)N(Cc2ccccc2C(F)(F)F)[C@H]1c1ccc(CO)cc1 | 1.9 | 0.783 | 0.893 | 0.561 | -0.588 | 2.59 | -0.0687 (inactive) | -0.335 | -0.109 | 1.94 (inactive) | 0.846 | -0.139 (inactive) | 1.17 (inactive) | -0.899 (inactive) | -0.342 (inactive) | -0.276 (inactive) | 0.394 (inactive) | 0.192 (inactive) | 1.44 | 0.0487
6 | O=C1[C@H]2C=C(I)[C@H](C[C@@H]2OCCCCCCO)[C@@]12CO2 | 0.249 | -0.0741 | -0.394 | -1.22 | -0.273 | -1.58 | 0.0285 (inactive) | -0.264 | -0.571 | 0.339 (inactive) | 0.21 | -1.77 (inactive) | -0.394 (inactive) | 0.742 (inactive) | 1.13 (inactive) | -0.473 (inactive) | -0.875 (inactive) | -0.482 (inactive) | -0.658 | -0.109
7 | COc1ccc(C(O)C2C=CC3C(=O)N(c4ccccc4)C(=O)C3N2Nc2ccc(C#N)cc2)cc1OCc1ccccc1 (stereo not given) | 0.233 | -0.735 | 0.753 | 0.333 | -0.692 | -0.974 | -1.14 (inactive) | -0.137 | -0.222 | 0.141 (inactive) | -1.74 | 0.0151 (inactive) | -0.829 (inactive) | 0.94 (inactive) | 1.45 (inactive) | -0.396 (inactive) | -0.933 (inactive) | -0.0725 (inactive) | -0.756 | 0.44
8 | NCCCCCCNC(=O)[C@@H]1C[C@@H]2C(=O)N3CCC[C@H]3C(=O)N2[C@@H]1c1cccc(OCCO)c1 | 0.108 | 1.18 | -0.12 | 0.597 | 0.313 | 0.127 | 0.391 (inactive) | -0.675 | 0.468 | 0.999 (inactive) | 0.158 | -1.44 (inactive) | 0.711 (inactive) | 0.101 (inactive) | -1.23 (inactive) | -0.853 (inactive) | 0.699 (inactive) | 0.768 (inactive) | -0.0931 | -0.0172
